Source: PubChem BioAssay (National Center for Advancing Translational Sciences (NCATS))
Most compounds without a hit are left out; they make up all but 5.8% or so of the library.
PINK1 expr mod: A Quantitative High throughput Screen to Identify Chemical Modulators of PINK1 Expression. AID 624263, 2012. Potency, µM (highest dose often 76.6 µM), for the others: at the top dose activation (PINK1 increase), usual class: activators. 410,000 compounds, 0.2% hits. PINK1 immunofluorescence, high-content cytometry, 24 h; active = well fitted activation curve with a large enough effect; inconclusive = small, poorly fitted or top-dose-only effect; cell line not stated here; also: % of control where 0% means no effect; nearly all actives have a fitted effect of over 65% in size
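PINK1 protein, normally rapidly degraded, was detected by immunofluorescence after 24 hour compound treatment of a stable cell line. Titration data (5 concentrations) came from laser-scanning cytometry, with CCCP-treated wells as controls.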
SW480 rerep: A quantitative high throughput screen for small molecules that induce DNA re-replication in SW480 colon adenocarcinoma cells; SW480 DNA re-replication, Hoechst DNA content imaging, 48 h; Potency, µM (series often up to 46.1 µM), inactives show at the top dose re-replication activation, usual class: activators; 340,000 compounds, 1.8% hits; also: % of control where 0% means no effect; nearly all actives have a fitted effect of over 55% in size
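Hoechst fluorescence of nuclei (405 nm excitation, 500-530 nm emission) measured by plate-scanning imager after 48 hr compound exposure at 37 C; re-replication scored as increased number of nuclei with elevated intensity.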
KB-3-1 tox: qHTS assay for MDR1-selective chemotherapeutics: Primary screen using the parental adenocarcinoma cell KB-3-1; KB-3-1 viability, CellTiter-Glo ATP luminescence, 72 h; Potency, µM (highest dose often 46.1 µM), most hits filed as cytotoxic; 400,000 compounds, 1.4% hits; also: % is scaled to controls: 0 for no effect and ±100 for the full control effect; nearly all actives have a fitted effect of over 60% in size
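Parental KB-3-1 adenocarcinoma cells in phenol-red-free DMEM with 10% FBS were pin-treated with compounds at several concentrations, incubated 72 h at 37 °C, and viability read by CellTiter-Glo luminescence; concentration-effect curves were fitted after normalization.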
ALOX12 inh: Primary qHTS assay for inhibitors of human arachidonate 12S-lipoxygenase (ALOX12): Round 2 | AID 1671190, 2021 | Potency, µM (top dose mostly 108 µM), inactives show top-dose activity change, negative = inhibition, actives largely listed as inhibitors | purified 12hLO, xylenol orange hydroperoxide absorbance | 580,000 compounds, 1.1% hits | Polyunsaturated fatty acid lipoxygenase ALOX12 (Homo sapiens), P18054; also: % is scaled to controls: 0 for no effect and ±100 for the full control effect
Target sequence (P18054 whole entry, looked up): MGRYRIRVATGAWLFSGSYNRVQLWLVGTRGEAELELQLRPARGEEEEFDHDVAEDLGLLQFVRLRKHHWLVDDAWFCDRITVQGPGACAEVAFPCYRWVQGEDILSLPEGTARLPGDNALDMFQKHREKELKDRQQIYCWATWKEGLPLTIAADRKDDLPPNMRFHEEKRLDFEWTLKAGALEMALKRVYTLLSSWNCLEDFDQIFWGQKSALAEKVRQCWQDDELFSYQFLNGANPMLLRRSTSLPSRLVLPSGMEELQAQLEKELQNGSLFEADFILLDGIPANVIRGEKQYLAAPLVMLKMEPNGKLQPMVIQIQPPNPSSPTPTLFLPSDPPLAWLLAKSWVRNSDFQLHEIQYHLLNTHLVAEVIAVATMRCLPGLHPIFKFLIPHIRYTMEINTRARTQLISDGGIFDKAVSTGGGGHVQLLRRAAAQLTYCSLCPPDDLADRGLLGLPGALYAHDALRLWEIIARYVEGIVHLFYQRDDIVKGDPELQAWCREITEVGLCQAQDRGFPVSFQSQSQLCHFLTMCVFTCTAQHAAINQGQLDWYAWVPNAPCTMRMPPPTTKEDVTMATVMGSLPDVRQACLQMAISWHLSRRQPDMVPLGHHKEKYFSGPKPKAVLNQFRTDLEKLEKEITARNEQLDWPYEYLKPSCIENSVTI
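Purified human 12hLO (150 nM final) in 25 mM Hepes, 0.01% Triton X-100, pH 7.0 was preincubated 15 min at room temperature with compound. Then 40 uM arachidonic acid was added, 30 min. Hydroperoxide was read by Fe-XO absorbance ratio 573/405 nm.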
KB-V1 cytotox: qHTS assay for MDR1-selective chemotherapeutics: Primary screen using the drug-selected MDR subline cells KB-V1 | KB-V1 MDR cells viability, CellTiter-Glo, 72 h | Potency, µM (titrated, usually from 46.1 µM), most hits filed as cytotoxic | 400,000 compounds, 3.4% hits | AID 1347076, 2019; also: % is scaled to controls: 0 for no effect and ±100 for the full control effect; nearly all actives have a fitted effect of over 60% in size
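In this primary screen, KB-V1 cells overexpressing P-gp are incubated with library compounds (lowest to highest concentration) for 72 h at 37 degrees C before a luminescent ATP viability read.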
MCF10A rerep: A quantitative high throughput screen for small molecules that induce DNA re-replication in MCF 10a normal breast cells; MCF 10A DNA re-replication, Hoechst nuclear intensity, 48 h; Potency, µM (doses to about 46.1 µM), inactives show at the highest dose activity, positive = re-replication, hits mostly activators; 350,000 compounds, 2.9% hits; AID 624296, 2012; also: % of control where 0% means no effect; nearly all actives have a fitted effect of over 50% in size
* marks the source's active call; other numbers are inactive results; i = inactive; ? = inconclusive; / = no result given; ! = not confirmed by another sample; [ ] = remark or other dose. Unless noted, calls follow the shape of the dose curve; as a rule, active = well fitted curve in the direction sought with a large enough effect; inconclusive = small, poorly fitted or top-dose-only effect, or another doubt; inactive = no such curve, though single readings can be large; an effect the other way counts as inactive or inconclusive. Potency is read from the fitted curve at half-maximal effect.

SMILES	PINK1 expr mod	SW480 rerep	KB-3-1 tox	ALOX12 inh	KB-V1 cytotox	MCF10A rerep
c1cn2c(NC3CCCCC3)c(-c3ccc(N4CCOCC4)cc3)nc2cn1	/	/	/	-26.4%	/	/
NC(=S)N/N=C\c1c(OCc2ccccc2Cl)ccc2ccccc12	1.3%	27.5%	i	22.4µM*	i	6.3%
COc1ccc(S(=O)(=O)N2CCCCCC2)cc1C(=O)N(C)Cc1ccc(C(C)(C)C)cc1	?	-16.8%	?	-4.6%	?	18.4µM*
C=C1CC(COc2cc(=O)oc3ccccc23)(c2ccccc2)OC1=O (stereo unspecified)	0.0%	28.0%	10.3µM*	1.5%	?	2.59µM*
COc1ccc(NC(=O)CN(C)C(=O)COc2ccc3oc4c(c3c2)CCCC4)cc1	/	/	/	-17.6%	/	/
O=C(Nc1ccccc1-c1nc(Cc2ccccc2)no1)c1ccncc1	/	/	/	16.5%	/	/
COc1ccc(-c2ocnc2C(=O)Nc2ccccc2C)cc1OC	/	/	/	-37.1%	/	/
COc1cc(/C=C2/C(=O)c3cccc([N+](=O)[O-])c3C2=O)c(Br)cc1O	-1.3%	?	i	17.8µM*	i	?
CSc1cc(-c2ccc(Cl)cc2)n(Cc2ccccc2)c(=O)c1C#N	0.7%	-3.2%	16.4µM*	-2.5%	i	15.3%
CCOC(=O)c1csc(NC(=O)CCSc2ccccc2)n1	2.6%	-49.6%	i	0.0%	?	20.2%
Cc1ccc(NC(=O)Cn2sc3nc(C)cc(C)c3c2=O)c(Cl)c1	0.3%	?	i	2µM*	i	4.61µM*
CC(C(=O)NC(=O)NC1CCCCC1)N1CCN(C(c2ccccc2)c2ccccc2)CC1 (stereo unspecified)	4.7%	0.4%	?	?	9.2µM*	1.9%
CCCC(=O)NC(=S)Nc1cccc2c(O)cccc12	2.0%	?	i	?	i	-4.6%
COc1cc(C2NC(=S)NC(c3ccccc3)=C2C(C)=O)ccc1O (stereo unspecified)	-0.5%	-40.7%	i	-21.4%	i	3.1%
Cc1ccc(CSCc2nc3ccccc3[nH]2)cc1	-2.2%	?	i	4.5%	i	16.4µM*
CCOC(=O)c1c(-c2ccc(C)cc2)csc1NC(=O)CCSc1nnc2ccccn12	2.2%	-2.3%	i	11.2%	16.4µM*	?
CCN(CC)c1ccc(N)cc1	14.1µM*	?	?	/	i	?
O=C1NC(=Nc2ccc(F)cc2)SC1Cc1ccc(F)cc1 (stereo unspecified)	4.6%	-7.1%	i	46.3%	?	-0.8%
CCN(CC)c1nc2c3c(nc4c(c3c1C#N)CC(=O)N4c1ccc(Cl)cc1)NC(C)=N2	3.7%	4.3%	?	?	i	9.2µM*
Cc1cccc(C)c1OCc1cc(C(=O)N2CC3C[C@@H]4CC2C[C@H](C3)C4)no1	15.5%	0.8%	i	-6.8%	?	18.4µM*
Cc1ccc(Nc2c3c(nc4ccccc24)CCC3)cc1F	?	/	20.6µM*	?	i	/
Cc1ccc(S(=O)(=O)Nc2cccc(S(=O)(=O)C3CCCC3)c2)c(C)c1	/	/	/	-35.6%	/	/
Cc1ccoc1C(=O)NCc1ccc(COCC(F)(F)F)cc1	/	/	/	2.6%	/	/
C=CCn1c(SCC(=O)N2CCN(c3ccccc3)CC2)nnc1-c1ccco1	-2.6%	-4.5%	i	-28.3%	13µM*	8.6%
CC1CCN(C(=O)Cn2c(=O)n(Cc3ccc4c(c3)OCO4)c(=O)c3ccccc32)CC1	-2.6%	13.7%	i	0.0%	?	4.9%
SMILES	PINK1 expr mod	SW480 rerep	KB-3-1 tox	ALOX12 inh	KB-V1 cytotox	MCF10A rerep
CC(=O)Nc1ccc(NC(=O)c2cc(-c3ccccc3)nc3ccccc23)cc1	8.9%	2.4%	i	0.0%	i	3.6%
C/C(=N/NC(=O)c1ccccc1)c1ccc(Cl)s1	/	/	/	-9.3%	/	/
Cc1cc(C)cc(CC(Cc2nc3ccccc3[nH]2)c2nc3ccccc3[nH]2)c1 (stereo unspecified)	15.8µM*	-3.0%[9.22 µM]	16.4µM*	0.0%	i	?
CCOc1ccccc1NC(=O)c1nc(S(=O)(=O)Cc2cccc(C)c2)ncc1Cl	-1.0%	3.26µM*	5.17µM*!	40.7%	?	?
CC(C)=C1C2CCC1C1C(=O)N(CCc3ccccc3)C(=O)C21 (stereo unspecified)	3.5%	-118.3%	i	14.0%	10.3µM*	21.5%
COc1ccc(NC(=O)CSc2nnc3c4c(nc(-c5ccccc5)n23)CC(C)(C)OC4)cc1	?	?	i	-14.9%	2.91µM*	10.2%
O=C(/C=C/c1ccccc1)Nc1cccc(S(=O)(=O)Nc2ccccc2F)c1	4.2%	10.5%	i	22.4µM*	9.2µM*!	?
CC(C)Sc1nc(N(CCO)CCO)c2sc3c(c2n1)COC(C)(C)C3	/	/	/	9.3%	/	/
O=C(C#Cc1ccccc1)c1ccc([N+](=O)[O-])cc1	-2.5%	13µM*	23.1µM*	0.0%	?	?
CCn1c(SCC(=O)Nc2cccnc2Cl)nnc1-c1ccccc1	?	5.3%	i	3.6%	20.6µM*	-0.9%
Cc1ccc(OCC(=O)NC(=S)Nc2cccc(NC(=O)c3ccc(Cl)cc3Cl)c2)cc1	5.3%	-7.2%	i	9.6%	?	22.3%
COc1ccc(CNC(=O)c2sc3nc4c(c(C(F)(F)F)c3c2N)CCC4)cc1OC	-0.7%	4.0%	i	-18.4%	i	?
Cc1cccc(N/N=C(/c2ccccc2)c2ccc(F)cc2)c1C	/	/	/	5.01µM*	/	/
Cn1nc(C(C)(C)C)cc1C(=O)NCc1ccc(N2CCCC2=O)cc1	2.1%[38.3 µM]	12.8%	0.651µM*	-2.8%	0.581µM*	0.9%
Cn1cc(C(=O)NC2CCS(=O)(=O)C2)c2ccccc21 (stereo unspecified)	/	/	/	28.9%	/	/
CCc1oc2cc(O)ccc2c(=O)c1-c1ccccc1OC	/	/	/	-29.6%	/	/
COc1cc(C)c(/C=C/C(C)=C/C=C/C(C)=C/C(=O)O)c(C)c1C	2.3%	8.8%	i	?	i	8.2µM*
Cc1ccc(C(=O)C[n+]2ccc3ccccc3c2)cc1	-1.7%	-14.5%	i	-8.7%	i	-0.5%
O=C1CC(c2ccccc2)N(C(=O)C2CC2)CCCN(C(=O)NCCc2ccccc2)CCN1 (stereo unspecified)	/	/	/	29.9%	/	/
COc1cc2nc(CC(C)C)n(NC(=O)c3ccccc3)c(=O)c2cc1OC	0.9%	-4.1%	i	?	7.31µM*	0.8%
O=C(/C=C\c1ccco1)Nc1cc([N+](=O)[O-])ccc1F	3.1%	0.581µM*	4.11µM*	?	1.16µM*	?
COc1cc(C(=O)N/N=C/c2sccc2C)cc(OC)c1OC	8.1%	1.16µM*	0.651µM*	9.2%	?	?
CC(C)c1cccc(NC(=O)c2cccc(CS(C)=O)c2)c1 (stereo unspecified)	/	/	/	16.5%	/	/
CC1CCCN(CCOc2ccc3ccccc3c2Br)C1 (stereo unspecified)	1.3%	-6.8%	?	?	?	14.6µM*
